The whole screen tested about 320,000 compounds, of which about 7,600 (2.4%) were called active. Roughly 3% stayed inconclusive and do not appear here. Calls come from the whole dose curve; as a rule, active = well fitted activation curve with a large enough effect; inconclusive = small, poorly fitted or top-dose-only effect; inactive = no such curve, though single readings can be large or run the other way. The full list was thinned out, with actives kept by preference.
Assay: qHTS Assay for NPC1 Promoter Activators; note: nearly all actives have a fitted effect of over 60% in size; for activation: % of control where 0% means no effect
Details: Huh7 NPC1 promoter luciferase reporter, 24 h; series mostly up to 9.22 µM; activation: at the top concentration
Text: NIH Chemical Genomics Center [NCGC] NIH Molecular Libraries Probe Production centers Network [MLPCN] MLPCN Grant: MH089375-01A1 Assay Submitter (PI): Yiannis A. Ioannou NCGC Assay Overview: Niemann Pick Type C (NPC) is a rare neurodegenerative lipidosis that is characterized by lipid storage in the endosomal/lysosomal system. Treatment modalities for this devastating disease are currently non-existent due to the severe obstacles associated with accessing the central nervous system with proteins or genes. The majority of mutations causing NPC disease are missense mutations that are distributed throughout the length of the NPC1 protein, with the most prevalent being the I1061T allele. Although NPC1 mutant proteins may be functional, they are typically trapped in the ER due to misfolding. […] We have developed and optimized a cell based luciferase reporter assay in 1536 well format for the identification of up-regulators of the mutant NPC1 promoter.
The NPC1 promoter is cloned in front of the luciferase reporter gene, therefore NPC promoter activation results in luciferase expression. Frozen stock of the NPC1 promoter transfected Huh7 cells were obtained from the laboratory of Dr. Yiannis Ioannou (The Mount Sinai School of Medicine, New York, NY). Cells were propagated and maintained at NCGC in medium containing RPMI-1640 supplemented with 10% FBS, 2mM L-glutamine, and 50ug/ml penicillin/streptomycin. Cells were harvested in and plated for assays in OP-MEM I reduced-serum medium supplemented with 10% FBS. The Amplite luciferase reporter gene assay kit was purchased from ABD Bioquest and prepared/stored according to manufacturers recommendations. qHTS Assay Setup: 1.#Dispensed 5ul of Huh7 cells stably expressing NPC1-luciferase at a density of 1500 cells per well 1536-well plates. 2.#Incubate cells at 37C, 5% CO2, and 95% humidity for 2 hours. 3.#Transferred 23nl per well of compound in DMSO solution. 4.#Incubated at 37C, 5% CO2, and 95% humidity for 24 hours. 5.#Dispensed 3ul per well of Amplite reagent(ABD Bioquest) per well. 6.#Incubate at ambient for 10 minutes. 7.#Read using the luminescence protocol on the ViewLux plate reader (Perkin Elmer).
Potency is the fitted concentration of half-maximal effect.

Potency, active:
Cc1cccc(NC(=O)c2ccc3ccccc3n2)n1 3.16 µM
CCCCOc1ccc(-c2nnc(-c3ccco3)o2)cc1 1.58 µM
Cc1ccc2cc3cc(C(=O)N4CCCCCC4)oc3nc2c1 1.12 µM
c1ccc(CN=C2Nc3ccccc3CS2)nc1 2.51 µM
COc1ccc(Nc2ncc(F)c(N3CCOCC3)n2)cc1 1.26 µM
Cc1ccc(N/N=C2\COC(C)(C)CC2=O)cc1 2.82 µM
COc1ccc(C(=O)NCCSc2ccccc2C)cc1 1.26 µM
CC(C)(C)NC(=O)CSC(=Nc1ccccc1F)NC#N 3.98 µM
Cc1ccc(OCc2cc(C(=O)N(C)CCc3ccccc3)no2)cc1C 2.82 µM
Cc1nnc(NC(=O)/C=C/c2ccco2)s1 2.51 µM
CCC(=O)Nc1ccc2nn(-c3ccc(F)cc3)nc2c1 0.355 µM
CN1CCN(c2ccc(NC(=O)c3ccccc3)cc2)CC1 2.51 µM
O=C(Nc1ccc(Cl)cn1)c1ccc2c(c1)OCCO2 0.501 µM
CCN(CC)S(=O)(=O)c1ccc(-c2cn3ccc(C)cc3n2)cc1 1.26 µM

activation, inactive:
O=C(COC(=O)Cn1[nH]c(=O)c2ccccc2c1=O)Nc1ncc(Cl)cc1Cl -0.303%
COc1ccc(C(=O)Nc2ccc(N3CCC(C)CC3)cc2)cc1Br -3.95%
Cn1c(=NC(=O)C2CC2)sc2cc(F)cc(F)c21 10.7%
CC(C)(C)OC(=O)NCCCCCNC(=O)c1nc[nH]c1C(=O)NCc1ccccc1 -3.55%
CC1(C(=O)OCC(=O)Nc2ncc(Cl)cc2Cl)CC1(Cl)Cl (stereo not drawn) -2.2%
COc1cc(C(=O)OCC(=O)NC23CC4CC(CC(C4)C2)C3)cc(OC)c1OC 0.787%
O=C(CN1C(=O)NC2(CCCCC2)C1=O)N1CCN(C(=O)c2cccs2)CC1 -1.5%
Cc1cc2nc(C)n(CCCNC(=O)Nc3ccccc3)c2cc1C -3.61%
OCC[C@H]1C[C@H](O)[C@@H](O)[C@]2(Cc3ccccc3CO2)O1 3.77%
COc1ccc(S(=O)(=O)Nc2cc(C)on2)cc1NC(C)=O -2.61%
CN(C)C(=O)COC(=O)c1cccc(S(=O)(=O)N2CC3(C)CC2CC(C)(C)C3)c1 (stereo not drawn) -4.64%
COC(=O)c1cc(Oc2ccc(S(=O)(=O)N3CCOCC3)cc2[N+](=O)[O-])cc(C(=O)OC)c1 -0.0668%
Cc1ccc(/C=C/C(=O)OCC(=O)Nc2cccnc2Cl)cc1 -3.1%
COc1ccc([C@H]2CC(=O)C=C(c3ccc(CO)cc3)C2)cc1 0.356%
COc1ccc(-c2noc(COc3ccc(Cl)c(C)c3)n2)cc1 -0.141%
COc1ccc(C(=O)OC(C)C(=O)NC2CCCC2)cc1S(=O)(=O)N1CCOCC1 (stereo not drawn) -1.48%
CN(C(=O)COC(=O)c1cc(=O)[nH]c2ccccc12)C1CCCCC1 16.7%
CC1(NC(=O)CCS(=O)(=O)c2ccc(Cl)cc2)CCS(=O)(=O)C1 (stereo not drawn) -0.873%
O=C(c1ccncc1)N1CCN(c2ccc3ccccc3n2)CC1 -0.852%
Cc1ccccc1NC(=S)NNC(=O)c1cccc(Br)c1 6.78%
COc1cccc(NC(=O)CN(C)CC(=O)c2c(N)n(Cc3ccccc3)c(=O)n(C)c2=O)c1 -2.46%
CCCn1c(N)c(C(=O)CSc2nnc3n2CCCCC3)c(=O)[nH]c1=O 0.178%
CCN(CC)S(=O)(=O)c1ccc(OC)c(NC(=O)CCc2c(C)noc2C)c1 0.937%
O=C(/C=C/c1ccc2c(c1)OCO2)NCc1cn2cc(Cl)ccc2n1 -5.97%
Cc1nnc2n1N=C(c1ccccc1)CS2 -2.53%
O=C(Nc1ccc(C(F)(F)F)cc1)c1cccc(-n2cnnn2)c1 -7.93%
Cc1cc(C)c(S(=O)(=O)N2CCC(C(=O)OCc3c(C)noc3C)CC2)c(C)c1 -2.63%
O=C(CSc1ccccc1)Nc1cccc(S(=O)(=O)N2CCOCC2)c1 -2.07%
Cc1ccc(S(=O)(=O)Nc2nc(C)cc(N/N=C/c3ccc(O)cc3)n2)cc1 -0.0493%
COc1ccc2[nH]c(C(=O)Nc3ccccc3Cl)cc2c1 -24.9%
CC(=O)c1sc(N)nc1C -6.08%
O=C(Nc1ccon1)c1nc[nH]c1C(=O)NCc1ccccc1 0.0628%
CNS(=O)(=O)c1cccc(C(=O)OCCCC(=O)c2ccccc2)c1 -2.17%
COc1cc(C(=O)NCC(c2ccco2)N2CCCC2)ccc1OCc1ccccc1 (stereo not drawn) 0.375%
CCn1ccnc1CN(C)C(=O)c1cc(COc2ccc(-n3cncn3)cc2)on1 3.54%
CCN(CC)CCCNC(=S)N(CCO)Cc1cc2cc3c(cc2[nH]c1=O)OCO3 -0.386%
O=C1C=C(c2cc(C(F)(F)F)cc(C(F)(F)F)c2)C[C@@H](c2ccc3c(c2)OCO3)C1 -0.428%
O=C(Nc1nnc(C2CC2)s1)c1cc(Cl)sc1Cl 24.6%
O=S(=O)(c1ccc(Br)cc1)n1ccc2ccccc21 0.578%
